Where “and” joins values, the source holds several entries; their conditions need not be identical. Equal entries are not always repeated. Results filed as inconclusive are left out. Entries that show only a call come without a potency. Some structures have more than one record in an assay (separate samples or runs), and their calls can disagree. Calls of active or inactive are those of the source. Unless noted, calls come from the whole dose curve; as a rule, active = well fitted curve in the direction sought with a large enough effect in the repeat runs; inconclusive = weak or mixed curves; inactive = no such curve, though single readings can be large; an effect the other way counts as inactive or inconclusive.
How the values were obtained:
[1] = qHTS assay to identify small molecule agonists of the peroxisome proliferator-activated receptor delta (PPARd) signaling pathway - cell viability counter screen (AID 743211); note: nearly all actives have a fitted effect of over 55% in size
Summary of the method: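 PPARd-bla HEK293H cells (UAS-beta-lactamase reporter) were treated with compounds for 17 h at 37 C. Viability was then read in the same wells by CellTiter-Glo luminescence after 30 min at room temperature.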

[2] = molecular target: Peroxisome proliferator-activated receptor delta (Homo sapiens) (UniProt Q03181); assay: qHTS assay to identify small molecule agonists of the peroxisome proliferator-activated receptor delta (PPARd) signaling pathway (AID 743212; calls by dose curve)
Peroxisome proliferator-activated receptor delta (Homo sapiens), sequence (Q03181 whole entry, looked up): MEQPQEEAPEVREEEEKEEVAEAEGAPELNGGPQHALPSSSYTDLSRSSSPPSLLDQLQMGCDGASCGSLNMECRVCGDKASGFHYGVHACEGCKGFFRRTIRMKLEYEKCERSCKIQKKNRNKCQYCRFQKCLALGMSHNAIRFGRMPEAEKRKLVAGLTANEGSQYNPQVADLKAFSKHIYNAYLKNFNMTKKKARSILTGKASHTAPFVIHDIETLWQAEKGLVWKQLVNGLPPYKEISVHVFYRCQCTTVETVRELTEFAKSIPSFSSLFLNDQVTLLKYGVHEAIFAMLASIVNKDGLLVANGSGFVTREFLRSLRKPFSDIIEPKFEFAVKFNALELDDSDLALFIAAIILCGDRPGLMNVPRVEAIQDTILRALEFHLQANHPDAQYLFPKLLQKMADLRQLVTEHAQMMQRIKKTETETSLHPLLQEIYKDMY
Summary of the method: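 HEK293H PPARd-bla cells; 5 h preincubation 37 C/5% CO2; compound (DMSO) 37 C; LiveBLAzer B/G FRET substrate 2 h RT; fluorescence intensity.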

[3] = qHTS assay to identify small molecule antagonists of the peroxisome proliferator-activated receptor delta (PPARd) signaling pathway - cell viability counter screen (AID 743213); note: nearly all actives have a fitted effect of over 50% in size; note: potency is the fitted concentration of half-maximal effect
Summary of the method: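 Luminescence from CellTiter-Glo, added after the bla read and incubated 30 min at room temperature, gives viability of HEK293H PPARd-bla cells exposed to compounds for 17 h at 37 C with 300 nM L165041.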

[4] = molecular target: Peroxisome proliferator-activated receptor delta (Homo sapiens) (UniProt Q03181); assay: qHTS assay to identify small molecule antagonists of the peroxisome proliferator-activated receptor delta (PPARd) signaling pathway (AID 743215; active = well fitted inhibition curve with a large enough effect in the signal ratio in the repeat runs, not every such curve was filed as active; the % refers to the signal ratio;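 note: cells stimulated with agonist L165041 at 300 nM final during compound exposure; series mostly up to about 62 µM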)
Summary of the method: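 PPARd UAS-bla HEK293H cells were pre-incubated 5 h at 37 C, then given test compounds in DMSO plus agonist L165041 (300 nM final). After 17 h at 37 C, beta-lactamase FRET substrate was added; fluorescence read after 2 h at room temperature.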

[5] = qHTS assay to identify small molecule agonists of the farnesoid-X-receptor (FXR) signaling pathway - cell viability counter screen (AID 743218); note: nearly all actives have a fitted effect of over 45% in size
Summary of the method: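 FXR-UAS-bla HEK 293T cells, plated 5 h at 37 C, were exposed to compounds for 16 h at 37 C. CellTiter-Glo was then added to the same wells as the bla readout; luminescence read after 30 min at room temperature.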

[6] = qHTS assay to identify small molecule antagonists of the farnesoid-X-receptor (FXR) signaling pathway - cell viability counter screen (AID 743221; active = well fitted cell-killing curve with a large enough effect in the repeat runs, not every such curve was filed as active; note: nearly all actives have a fitted effect of over 50% in size)
Summary of the method: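 FXR-UAS-bla HEK 293T cells were treated with test compounds plus chenodeoxycholic acid (50 uM final) for 16 h at 37 C. Cell viability in the same wells was then read as CellTiter-Glo luminescence after 30 min at room temperature.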

[7] = molecular target: Vitamin D3 receptor (Homo sapiens) (UniProt P11473); assay: qHTS assay to identify small molecule antagonists of the vitamin D receptor (VDR) signaling pathway (AID 743223; active = well fitted inhibition curve with a large enough effect in the signal ratio in the repeat runs, not every such curve was filed as active; the % refers to the signal ratio)
Vitamin D3 receptor (Homo sapiens), sequence (P11473 whole entry, looked up): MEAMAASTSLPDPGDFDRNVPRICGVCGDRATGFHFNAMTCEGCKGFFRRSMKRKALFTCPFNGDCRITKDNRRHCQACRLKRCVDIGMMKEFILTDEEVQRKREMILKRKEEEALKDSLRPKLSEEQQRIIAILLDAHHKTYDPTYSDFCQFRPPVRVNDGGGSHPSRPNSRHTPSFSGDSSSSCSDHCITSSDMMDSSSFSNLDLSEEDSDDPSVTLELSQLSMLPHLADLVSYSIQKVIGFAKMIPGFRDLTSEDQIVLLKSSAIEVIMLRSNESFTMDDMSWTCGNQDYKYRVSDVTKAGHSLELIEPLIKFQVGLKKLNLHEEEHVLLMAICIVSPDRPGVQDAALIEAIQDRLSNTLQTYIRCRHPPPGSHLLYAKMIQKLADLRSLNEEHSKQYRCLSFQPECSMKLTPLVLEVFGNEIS
Summary of the method: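 VDR-bla cells were plated, incubated 4 h at 37C, then given compound and 1alpha,25-dihydroxyvitamin D3 (3 nM final). After 16 h at 37C, LiveBLAzer B/G FRET substrate was added for 2 h at room temperature and fluorescence read.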

[8] = molecular target: Bile acid receptor (Homo sapiens) (UniProt Q96RI1); assay: qHTS assay to identify small molecule antagonists of the farnesoid-X-receptor (FXR) signaling pathway (AID 743217; active = well fitted inhibition curve with a large enough effect in the signal ratio in the repeat runs, not every such curve was filed as active; the % refers to the signal ratio)
Bile acid receptor (Homo sapiens), sequence (Q96RI1 whole entry, looked up): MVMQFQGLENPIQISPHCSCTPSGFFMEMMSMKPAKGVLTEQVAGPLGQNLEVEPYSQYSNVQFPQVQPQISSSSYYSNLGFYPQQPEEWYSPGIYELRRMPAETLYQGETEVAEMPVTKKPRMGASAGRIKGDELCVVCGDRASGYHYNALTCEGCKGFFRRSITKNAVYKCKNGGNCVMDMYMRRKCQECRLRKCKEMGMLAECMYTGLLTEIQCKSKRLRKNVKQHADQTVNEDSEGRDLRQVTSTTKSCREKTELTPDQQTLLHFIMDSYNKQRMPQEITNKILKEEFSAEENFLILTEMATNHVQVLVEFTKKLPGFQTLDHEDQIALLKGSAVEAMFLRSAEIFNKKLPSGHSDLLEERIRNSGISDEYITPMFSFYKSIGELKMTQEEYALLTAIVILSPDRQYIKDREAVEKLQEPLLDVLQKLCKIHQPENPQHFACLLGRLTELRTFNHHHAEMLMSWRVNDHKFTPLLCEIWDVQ
Summary of the method: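 FXR-UAS-bla HEK 293T cells pre-incubated 5 h at 37 °C, then exposed to compounds with chenodeoxycholic acid (50 uM final) for 16 h at 37 °C. Beta-lactamase reporter read by LiveBLAzer B/G FRET substrate fluorescence after 2 h at room temperature.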

[9] = molecular target: Bile acid receptor (Homo sapiens) (UniProt Q96RI1); assay: qHTS assay to identify small molecule agonists of the farnesoid-X-receptor (FXR) signaling pathway (AID 743220; active = well fitted activation curve with a large enough effect in the signal ratio in the repeat runs, not every such curve was filed as active; the % refers to the signal ratio)
Summary of the method: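 Beta-lactamase reporter under UAS control in GeneBLAzer FXR HEK 293T cells (5000/well) measured with LiveBLAzer FRET substrate after 2 h at room temperature. Compound exposure lasted 16 h at 37C.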

[10] = molecular target: Vitamin D3 receptor (Homo sapiens) (UniProt P11473); assay: qHTS assay to identify small molecule agonists of the vitamin D receptor (VDR) signaling pathway (AID 743222; calls by dose curve)
Summary of the method: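 VDR-bla cells were plated 4 h at 37C/5% CO2, then exposed to compounds in DMSO for 16 h. After LiveBLAzer B/G FRET substrate addition and 2 h at room temperature, beta-lactamase reporter fluorescence was read.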

Compound | Potency [1] | outcome [2] | Potency [3] | outcome [4] | Potency [5] | Potency [6] | outcome [7] | Potency [8] | outcome [9] | outcome [10]
O=Cc1ccccc1C=O | inactive | inactive | 24.5 µM (active) and inactive | inactive | inactive | inactive | – | – | – | –
O=C1OC2(c3ccccc31)c1cc(I)c(O)c(I)c1Oc1c2cc(I)c(O)c1I | inactive | inactive | inactive and 33.4 µM (active) | inactive | inactive | inactive | inactive | – | – | –
C=CC(=O)OCCCC | inactive | inactive | inactive | inactive | inactive | inactive | inactive | inactive | inactive | inactive
CCO[Si](CCCNC(N)=O)(OCC)OCC | inactive | inactive | inactive | inactive | inactive | inactive | inactive | inactive | – | inactive
Brc1nc2ccccc2s1 | inactive | inactive | inactive | inactive | – | inactive | – | inactive | – | inactive
NCCOCCO | inactive | inactive | inactive | inactive | – | inactive | inactive | inactive | – | inactive
COc1ccc(C(=O)c2ccccc2O)c(O)c1 | inactive | inactive | inactive | inactive | inactive | inactive | – | – | – | –
Cc1ccc2c(c1)C(=O)OC2=O | inactive | inactive | inactive | inactive | inactive | inactive | inactive | – | – | inactive
CC(C)(Oc1ccc(Cl)cc1)C(=O)O | inactive | inactive | inactive | inactive | inactive | inactive | inactive | – | – | inactive
Cc1ccc(S(=O)(=O)O)cc1C | inactive | inactive | inactive | inactive | inactive | inactive | inactive | – | – | inactive
C1CN(SSN2CCOCC2)CCO1 | inactive | inactive | inactive | inactive | – | inactive | – | inactive | – | –
CCCCCCCC/C=C\CCCCCCCC(=O)O | inactive | inactive | inactive | inactive | inactive | inactive | – | inactive | – | –
O=C1CCc2ccccc2O1 | inactive | inactive | inactive | inactive | inactive | inactive | inactive | – | – | inactive
CC(C)[N+](C)(CCOC(=O)C1c2ccccc2Oc2ccccc21)C(C)C | inactive | inactive | inactive | inactive | – | inactive | inactive | inactive | – | inactive
CC(=O)Nc1ccc2c(c1)Cc1cc(NC(C)=O)ccc1-2 | inactive | inactive | inactive | inactive | inactive | inactive | inactive | – | – | inactive
CC1(C)OC(=O)NC1=O | inactive | inactive | inactive | inactive | inactive | inactive | inactive | inactive | – | inactive
O=C(O)c1cc(=O)[nH]c(=O)[nH]1 | inactive | inactive | inactive | inactive | inactive | inactive | – | – | – | –
CC1(C)C(C=C(Cl)Cl)C1C(=O)OCc1cccc(Oc2ccccc2)c1 (centres undefined) | inactive | inactive | inactive | inactive | inactive | inactive | inactive | – | – | inactive
COC(=O)C(C)Oc1ccc(Oc2ncc(C(F)(F)F)cc2Cl)cc1 (centres undefined) | inactive | inactive | inactive | inactive | inactive | inactive | inactive | – | – | inactive
IC(I)I | inactive | inactive | inactive | inactive | inactive | inactive | – | inactive | – | –
CC(=O)[C@H]1CC[C@H]2[C@@H]3CC=C4C[C@@H](O)CC[C@]4(C)[C@H]3CC[C@]12C | inactive | inactive | inactive | inactive | – | inactive | inactive | inactive | – | inactive
CCCCCCCCCCCCCO | inactive | inactive | inactive | inactive | inactive | inactive | inactive | – | – | inactive
C=C[C@H]1CN2CC[C@H]1C[C@@H]2[C@@H](O)c1ccnc2ccc(OC)cc12 | inactive | inactive | inactive | inactive | – | inactive | – | – | – | –
Nc1cc(Cl)c(N)c(Cl)c1 | inactive | inactive | inactive | inactive | – | inactive | – | inactive | – | inactive
Nc1cc([N+](=O)[O-])ccc1C(=O)O | inactive | inactive | inactive | inactive | inactive | inactive | inactive | – | – | inactive

Compound | Potency [1] | outcome [2] | Potency [3] | outcome [4] | Potency [5] | Potency [6] | outcome [7] | Potency [8] | outcome [9] | outcome [10]
ClC/C=C/CCl | inactive | inactive | inactive | inactive | inactive | inactive | inactive | – | – | inactive
CC(C)(C)c1cccc(C(C)(C)C)c1O | inactive | inactive | inactive | inactive | inactive | inactive | – | inactive | – | –
CC(=O)OC(C)C | inactive | inactive | inactive | inactive | inactive | inactive | inactive | inactive | – | inactive
C=CCOC(=O)C(=C)C | inactive | inactive | inactive | inactive | inactive | inactive | inactive | – | – | inactive
Oc1c(Cl)ccc(Cl)c1Cl | inactive | inactive | inactive | inactive | – | inactive | inactive | inactive | – | inactive
C=C[Si](OCCOC)(OCCOC)OCCOC | inactive | inactive | inactive | inactive | inactive | inactive | inactive | inactive | – | inactive
C=CCCCCCCCCCC | inactive | inactive | inactive | inactive | inactive | inactive | – | – | – | –
C[N+](C)(C)CCO | inactive | inactive | inactive | inactive | inactive | inactive | inactive | – | – | inactive
C1COCCN1 | inactive | inactive | inactive | inactive | inactive | inactive | inactive | – | – | inactive
CCCN1C=CN(C)C1 | inactive | inactive | inactive | inactive | inactive | inactive | inactive | inactive | inactive | inactive
c1ccc2c(c1)ccc1cc3c(ccc4ccccc43)cc12 | inactive | inactive | inactive | inactive | – | inactive | – | inactive | – | –
Nc1ccc2c(c1)C(=O)c1ccccc1C2=O | inactive | inactive | inactive | inactive | inactive | inactive | – | – | – | –
FC(F)(F)C(Cl)Br (centres undefined) | inactive | inactive | inactive | inactive | inactive | inactive | – | – | – | –
CCCCCCCCCCCCO | inactive | inactive | inactive | inactive | inactive | inactive | inactive | inactive | inactive | inactive
Cc1cccc(Nc2ccccc2C(=O)O)c1C | inactive | – | inactive | inactive | inactive | inactive | – | – | – | –
CN1CCOCC1 | inactive | – | inactive | – | inactive | inactive | inactive | – | – | inactive
CC1(C)O[C@@H]2C[C@H]3[C@@H]4C[C@H](F)C5=CC(=O)C=C[C@]5(C)[C@@]4(F)[C@@H](O)C[C@]3(C)[C@]2(C(=O)CO)O1 | inactive | inactive | inactive | – | inactive | inactive | inactive | – | – | –
CCC(Cc1c(I)cc(I)c(N)c1I)C(=O)O (centres undefined) | inactive | – | inactive | inactive | inactive | inactive | – | inactive | – | inactive
C=C[C@H]1CN2CC[C@H]1C[C@H]2[C@H](O)c1ccnc2ccc(OC)cc12 | inactive | inactive | – | inactive | inactive | inactive | – | – | – | –
C=CC(C)(O)CCC=C(C)C (centres undefined) | inactive | – | inactive | – | inactive | inactive | inactive | inactive | – | inactive
CC(=O)O[C@]1(C(C)=O)CC[C@H]2[C@@H]3C=C(C)C4=CC(=O)CC[C@]4(C)[C@H]3CC[C@@]21C | inactive | – | inactive | – | inactive | inactive | inactive | – | – | –
O=C(O)COCCN1CCN(C(c2ccccc2)c2ccc(Cl)cc2)CC1 (centres undefined) | – | inactive | inactive | inactive | inactive | inactive | inactive | inactive | – | inactive
COc1cc([C@H]2Oc3cc([C@H]4Oc5cc(O)cc(O)c5C(=O)[C@@H]4O)ccc3O[C@@H]2CO)ccc1O | inactive | – | inactive | – | inactive | inactive | – | inactive | – | –
Cc1ccc(C(C)(C)C)c(O)c1 | inactive | – | inactive | – | – | inactive | inactive | inactive | – | inactive
CCCCCC=O | inactive | inactive | inactive | – | – | inactive | inactive | inactive | – | inactive

From PubChem BioAssay (Tox21)
